Inconclusive results are not listed. Entries that show only a call come without a potency. Active and inactive are the calls of the source. Unless noted, calls come from the whole dose curve; as a rule, active = well fitted curve in the direction sought with a large enough effect in the repeat runs; inconclusive = weak or mixed curves; inactive = no such curve, though single readings can be large; an effect the other way counts as inactive or inconclusive.
Legend:
[1] = A CellTox Green Cytotoxicity Assay to monitor cytotoxicity in HEK293 cells - 16 hour (AID 1224888); note: nearly all actives have a fitted effect of over 35% in size
Outline: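 Seeding of HEK293 cells together with cytotoxicity dye preceded a 5 h incubation at 37 C/5% CO2. Test compounds in DMSO were then added and fluorescence monitored across 40 h.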

[2] = qHTS RealTime-Glo MT Cell Viability Assay in HepG2 cells - 0 hour (AID 1224889); note: nearly all actives have a fitted effect of over 50% in size
Outline: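 Tox21 10K library screened in qHTS format on HepG2 cells carrying RealTime-Glo reagents. Compounds were added after a 5 h preincubation, and the luminescent signal from continuous culture was measured repeatedly during 40 h treatment.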

[3] = A CellTox Green Cytotoxicity Assay to monitor cytotoxicity in HepG2 cells - 8 hour (AID 1224890); note: nearly all actives have a fitted effect of over 45% in size
Outline: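 Nonlytic assay: viable cells exclude the dye, so fluorescence scales with cell death. HepG2 at 600 cells/well, compounds added after 5 h, signal read across 40 h.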

[4] = qHTS assay to identify small molecule antagonists of the estrogen receptor alpha (ER-alpha) signaling pathway using the BG1 cell line in the presence of 0.1 nM 17-beta-estradiol - cell viability counter screen (AID 1259241); note: nearly all actives have a fitted effect of over 40% in size
Outline: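 CellTiter-Fluor read (30 min, 37C) on ER-alpha/ERE-luc VM7Luc4E2 cells; 22 hr compound treatment; agonist 0.1 nM E2 final; same-well multiplex.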

[5] = qHTS assay to identify small molecule antagonists of the androgen receptor (AR) signaling pathway using the MDA cell line in the presence of 0.5 nM R1881 - cell viability counter screen (AID 1259242); note: nearly all actives have a fitted effect of over 45% in size
Outline: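 R1881 at 0.5 nM final stimulated MDA-kb2 cells during 16 hr compound treatment at 37C. Cytotoxicity read: CellTiter-Fluor fluorescence after 30 min.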

[6] = target: Estrogen receptor (Homo sapiens) (UniProt P03372); experiment: qHTS assay to identify small molecule antagonists of the estrogen receptor alpha (ER-alpha) signaling pathway using the BG1 cell line in the presence of 0.1 nM 17-beta-estradiol (AID 1259244); note: nearly all actives have a fitted effect of over 50% in size
Chain of Estrogen receptor (Homo sapiens) (P03372 whole entry, looked up): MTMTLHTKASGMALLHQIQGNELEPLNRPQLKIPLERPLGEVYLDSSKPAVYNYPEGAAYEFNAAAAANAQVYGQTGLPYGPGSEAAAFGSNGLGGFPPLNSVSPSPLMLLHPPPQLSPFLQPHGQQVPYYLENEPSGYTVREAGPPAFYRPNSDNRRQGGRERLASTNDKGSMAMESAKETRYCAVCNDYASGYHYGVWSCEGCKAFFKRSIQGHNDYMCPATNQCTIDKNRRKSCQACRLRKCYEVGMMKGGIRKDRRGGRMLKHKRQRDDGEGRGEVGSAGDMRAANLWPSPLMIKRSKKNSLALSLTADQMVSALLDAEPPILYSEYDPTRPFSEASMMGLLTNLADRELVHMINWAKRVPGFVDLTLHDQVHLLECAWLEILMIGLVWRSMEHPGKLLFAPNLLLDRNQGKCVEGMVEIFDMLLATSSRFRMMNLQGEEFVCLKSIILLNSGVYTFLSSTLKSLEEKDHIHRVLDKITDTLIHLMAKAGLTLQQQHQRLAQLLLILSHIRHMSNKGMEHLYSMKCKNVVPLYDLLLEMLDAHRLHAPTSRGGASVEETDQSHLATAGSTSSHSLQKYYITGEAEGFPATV
Outline: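 VM7Luc4E2; 4xERE-luciferase; 0.1 nM E2 final; 22 h co-incubation, 37C; ONE-Glo luminescence after 30 min at room temperature.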

[7] = qHTS assay to identify small molecule HDAC inhibitors (AID 1259364); note: potency is the fitted concentration of half-maximal effect;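 note: wild-type HCT-116 cells with endogenous class I/II HDAC activity; nearly all actives have a fitted effect of over 45% in size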
Outline: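 Relative class I and II HDAC activity is taken from the luminogenic signal in HCT-116 cells, with compound exposure 2 hr and reagent development 30 min at room temperature.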

[8] = qHTS assay to identify small molecule HDAC inhibitors - cell viability counter screen (AID 1259365); note: series mostly up to about 92 µM; nearly all actives have a fitted effect of over 50% in size
Outline: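 To flag cytotoxic hits, 1,500 wild-type HCT-116 cells per well, plated the day before, receive test compounds for 2hr at 37 C before CellTiter-Glo reagent and a luminescence read.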

[9] = qHTS assay to identify small molecule agonists of the sonic hedgehog signaling (Shh) pathway - cell viability counter screen (AID 1259366); note: nearly all actives have a fitted effect of over 50% in size
Outline: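 Fluorescence from CellTiter-Fluor reports live cells in this counter screen. NIH/3T3-derived Gli1-Luc reporter cells receive test compounds for 24hr at 37C; reagent goes in at 23hr.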

[10] = qHTS assay to identify small molecule antagonists of the sonic hedgehog signaling (Shh) pathway - cell viability counter screen (AID 1259367); note: nearly all actives have a fitted effect of over 55% in size
Outline: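 Seed 3T3 Gli1-Luc cells at 2,000 per well; incubate 4 hr; add compound in DMSO, then conditioned medium; incubate at 37C with 5% CO2; add CellTiter-Fluor after 23 hr; read fluorescence 1 hr later.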

[11] = qHTS assay to identify small molecule antagonists of the sonic hedgehog signaling (Shh) pathway (AID 1259369; calls by dose curve; note: nearly all actives have a fitted effect of over 45% in size)
Outline: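 Conditioned medium drives Shh signalling in 3T3Gli1-Luc cells; compounds in DMSO co-applied, 24hr at 37 C, then luciferase luminescence.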

[12] = target: Estrogen receptor beta (Homo sapiens) (UniProt Q92731); experiment: qHTS assay to identify small molecule agonists of the estrogen receptor beta (ER-beta) signaling pathway (AID 1259377; active = well fitted activation curve with a large enough effect in the signal ratio in the repeat runs, not every such curve was filed as active; the % refers to the signal ratio)
Chain of Estrogen receptor beta (Homo sapiens) (Q92731 whole entry, looked up): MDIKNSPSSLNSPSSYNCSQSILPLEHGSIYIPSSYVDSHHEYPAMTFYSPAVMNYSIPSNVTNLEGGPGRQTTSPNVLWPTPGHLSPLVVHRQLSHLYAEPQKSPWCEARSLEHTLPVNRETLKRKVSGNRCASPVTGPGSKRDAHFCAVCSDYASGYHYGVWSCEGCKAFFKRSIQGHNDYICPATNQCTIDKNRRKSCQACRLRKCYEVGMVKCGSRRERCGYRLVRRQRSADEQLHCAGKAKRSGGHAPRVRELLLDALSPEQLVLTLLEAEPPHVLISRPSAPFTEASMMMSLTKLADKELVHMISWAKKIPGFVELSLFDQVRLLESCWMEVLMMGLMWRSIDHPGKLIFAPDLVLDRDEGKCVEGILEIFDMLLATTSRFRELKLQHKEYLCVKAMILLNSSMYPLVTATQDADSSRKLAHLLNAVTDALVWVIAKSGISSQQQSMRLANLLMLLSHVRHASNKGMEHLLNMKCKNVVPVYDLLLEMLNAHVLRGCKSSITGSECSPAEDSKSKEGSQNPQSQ
Outline: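 Screening used GripTite ER-beta-UAS-bla cells held in 2% charcoal-stripped FBS medium. After overnight (16 hr) compound incubation at 37C, beta-lactamase activity was detected with a FRET substrate by fluorescence.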

[13] = target: Estrogen receptor beta (Homo sapiens) (UniProt Q92731); experiment: qHTS assay to identify small molecule antagonists of the estrogen receptor beta (ER-beta) signaling pathway (AID 1259378; active = well fitted inhibition curve with a large enough effect in the signal ratio in the repeat runs, not every such curve was filed as active; the % refers to the signal ratio)
Outline: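 ER-beta-UAS-bla HEK293T cells in 2% charcoal-stripped FBS medium treated with compound plus 1nM final 17-beta-estradiol for 16 hr at 37C. Beta-lactamase reporter read by FRET substrate fluorescence after 2 hours at room temperature.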

[14] = qHTS assay to identify small molecule agonists of the androgen receptor (AR) signaling pathway in the presence of an antagonist - cell viability counter screen (AID 1259379);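 note: MDA-kb2 human breast cancer cells carrying an MMTV luciferase reporter; series mostly up to about 92 µM; nearly all actives have a fitted effect of over 25% in size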
Outline: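 A CellTiter-Fluor read-out measured viability of MDA-kb2 reporter cells (MMTV promoter with AR and GR response elements). Treatment: nilutamide 3.0uM final with compounds at 15 concentrations, 16 hr, 37C, 0% CO2.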

[15] = qHTS assay to identify small molecule agonists of the estrogen receptor beta (ER-beta) signaling pathway - cell viability counter screen (AID 1259380); note: nearly all actives have a fitted effect of over 30% in size
Outline: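 Cells used were ER-beta-UAS-bla HEK293T in medium with 2% charcoal-stripped FBS. They were treated for 16 hr at 37C. Viability came from CellTiter-Glo luminescence.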

[16] = qHTS assay to identify small molecule antagonists of the estrogen receptor beta (ER-beta) signaling pathway - cell viability counter screen (AID 1259382); note: series mostly up to about 92 µM; nearly all actives have a fitted effect of over 55% in size
Outline: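 Agonist-stimulated (1nM E2) ER-beta-UAS-bla HEK293T cells are incubated with library compounds for 16 hr at 37C. Cell viability is then assessed in the reporter-assay wells by adding CellTiter-Glo and reading luminescence after 30 min.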

[17] = qHTS assay to identify small molecule agonists of the sonic hedgehog signaling (Shh) pathway (AID 1259368; calls by dose curve;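 note: NIH/3T3-derived 3T3Gli1-Luc cells carrying a stable Gli1-driven firefly luciferase reporter; series mostly up to about 92 µM; nearly all actives have a fitted effect of over 15% in size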)
Outline: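 Mouse fibroblast (NIH/3T3) reporter cells with stably integrated Gli1-Luc were treated 24 hr with compound; firefly luciferase luminescence served as the read-out.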

[18] = qHTS assay to identify small molecule phospholipidosis (PLD) inducers (AID 1259344; active = well fitted curve in the direction sought with a large enough effect; an effect the other way counts as inactive or inconclusive)
Outline: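 Quantitative HTS in HepG2: compound plus LipidTOX Red dye for 24 h, paraformaldehyde fixation with Hoechst 33342, widefield high-content imaging; amiodarone as positive and DMSO as negative control.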

[19] = target: Androgen receptor (Homo sapiens) (UniProt P10275); experiment: qHTS assay to identify small molecule antagonists of the androgen receptor (AR) signaling pathway using the MDA cell line in the presence of 0.5 nM R1881 (AID 1259243); note: nearly all actives have a fitted effect of over 50% in size
Chain of Androgen receptor (Homo sapiens) (P10275 whole entry, looked up): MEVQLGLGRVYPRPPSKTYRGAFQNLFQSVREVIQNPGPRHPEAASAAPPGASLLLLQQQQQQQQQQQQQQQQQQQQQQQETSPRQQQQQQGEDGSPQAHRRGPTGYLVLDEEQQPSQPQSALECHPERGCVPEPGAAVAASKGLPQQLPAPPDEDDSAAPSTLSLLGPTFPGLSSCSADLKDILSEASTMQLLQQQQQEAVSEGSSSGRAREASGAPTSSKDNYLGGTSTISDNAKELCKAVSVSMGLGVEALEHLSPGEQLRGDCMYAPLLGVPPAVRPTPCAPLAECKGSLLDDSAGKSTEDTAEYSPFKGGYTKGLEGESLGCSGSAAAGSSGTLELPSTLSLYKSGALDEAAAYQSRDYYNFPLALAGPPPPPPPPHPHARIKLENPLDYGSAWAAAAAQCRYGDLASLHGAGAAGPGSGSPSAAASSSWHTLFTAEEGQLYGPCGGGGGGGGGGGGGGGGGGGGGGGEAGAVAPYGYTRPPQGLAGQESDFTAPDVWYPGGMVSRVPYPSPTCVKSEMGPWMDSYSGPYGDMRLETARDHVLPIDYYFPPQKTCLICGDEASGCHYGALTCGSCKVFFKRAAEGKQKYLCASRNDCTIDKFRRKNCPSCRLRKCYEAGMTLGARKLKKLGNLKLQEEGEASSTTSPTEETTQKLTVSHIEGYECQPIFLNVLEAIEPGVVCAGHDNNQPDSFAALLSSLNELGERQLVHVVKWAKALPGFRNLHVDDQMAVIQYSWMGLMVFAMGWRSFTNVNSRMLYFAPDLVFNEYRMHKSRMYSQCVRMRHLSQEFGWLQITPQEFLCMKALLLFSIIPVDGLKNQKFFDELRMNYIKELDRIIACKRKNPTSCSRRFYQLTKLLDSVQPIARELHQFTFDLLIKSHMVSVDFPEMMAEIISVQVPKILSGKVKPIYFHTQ
Outline: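 We exposed MDA-kb2 cells to compounds under 0.5 nM R1881 stimulation for 16 hr at 37C and quantified MMTV-driven luciferase by luminescence.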

[20] = target: Androgen receptor (Homo sapiens) (UniProt P10275); experiment: qHTS assay to identify small molecule agonists of the androgen receptor (AR) signaling pathway in the presence of an antagonist (AID 1259381; calls by dose curve; note: nearly all actives have a fitted effect of over 15% in size)
Outline: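 Using human MDA-kb2 cells with an MMTV promoter–luciferase construct (AR and GR response elements), agonist activity is scored under 3.0uM nilutamide (final) co-treatment; 16hr incubation, 37C, luminescence readout via ONE-Glo.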

SMILES	Potency [1]	Potency [2]	Potency [3]	outcome [4]	outcome [5]	outcome [6]	Potency [7]	outcome [8]	outcome [9]	outcome [10]	Potency [11]	Potency [12]	outcome [13]	outcome [14]	Potency [15]	outcome [16]	outcome [17]	Potency [18]	Potency [19]	outcome [20]
O=CN1CCCCC1	inactive	inactive	inactive	inactive	inactive	inactive	inactive	inactive	inactive	inactive	inactive	inactive	inactive	inactive	inactive	inactive				
CC(C)(O)c1ccc(C(C)(C)O)cc1	inactive	inactive	inactive	inactive	inactive	inactive	inactive	inactive	inactive	inactive	inactive			inactive	inactive	inactive	inactive			
CC(C)(C)C(=O)CC(=O)C(C)(C)C	inactive	inactive	inactive	inactive	inactive	inactive	inactive	inactive	inactive	inactive	inactive	inactive	inactive	inactive	inactive					
Cc1cccc(N)n1	inactive	inactive	inactive	inactive	inactive	inactive	inactive	inactive	inactive	inactive	inactive		inactive	inactive	inactive	inactive	inactive			
COc1cc(S(N)(=O)=O)cc(C(=O)O)c1OC	inactive	inactive	inactive	inactive	inactive	inactive	inactive	inactive	inactive	inactive	inactive		inactive	inactive	inactive	inactive	inactive			
CC(C)(C)c1ccc(N)cc1	inactive	inactive	inactive	inactive	inactive	inactive		inactive	inactive	inactive	inactive	inactive	inactive	inactive	inactive		inactive			
O=Cc1ccc(C(=O)O)cc1	inactive	inactive	inactive	inactive	inactive	inactive	inactive	inactive	inactive	inactive	inactive			inactive	inactive	inactive	inactive			
Cc1ccc(O)c([N+](=O)[O-])c1	inactive	inactive	inactive	inactive	inactive	inactive	inactive	inactive	inactive	inactive	inactive	inactive		inactive						
CCCC(=O)CC	inactive	inactive	inactive	inactive	inactive	inactive	inactive	inactive	inactive	inactive		inactive	inactive	inactive	inactive	inactive				
C[Si](C)(C)O[Si](O)(O)O	inactive	inactive	inactive	inactive	inactive	inactive	inactive	inactive	inactive	inactive	inactive			inactive	inactive	inactive	inactive			
COC(=O)c1c(C)cc(O)c(C)c1O	inactive	inactive	inactive	inactive	inactive	inactive	inactive	inactive	inactive	inactive		inactive	inactive	inactive	inactive	inactive	inactive			
CCOC(=O)c1ccc(N(C)C)cc1	inactive	inactive	inactive	inactive	inactive	inactive	9.69 µM (active)	inactive	inactive	inactive	inactive		inactive	inactive	inactive		inactive			
CC(C)c1cc(C(C)C)cc(C(C)C)c1	inactive	inactive	inactive	inactive	inactive	inactive		inactive	inactive	inactive	inactive	inactive	inactive	inactive	inactive	inactive	inactive			
N=C(N)S(=O)O	inactive	inactive	inactive	inactive	inactive	inactive		inactive	inactive	inactive	inactive			inactive	inactive	inactive	inactive			
CCCCCCCCCCCC(C)=O	inactive	inactive	inactive	inactive	inactive	inactive		inactive	inactive	inactive	inactive	inactive	inactive	inactive	inactive	inactive	inactive			
C=CC(C)(CCC=C(C)C)OC(=O)C(C)C (stereo not given)	inactive	inactive	inactive	inactive	inactive	inactive	inactive	inactive	inactive	inactive	inactive	inactive	inactive	inactive	inactive	inactive	inactive			

SMILES	Potency [1]	Potency [2]	Potency [3]	outcome [4]	outcome [5]	outcome [6]	Potency [7]	outcome [8]	outcome [9]	outcome [10]	Potency [11]	Potency [12]	outcome [13]	outcome [14]	Potency [15]	outcome [16]	outcome [17]	Potency [18]	Potency [19]	outcome [20]
CCN(CC)CC	inactive	inactive	inactive	inactive	inactive	inactive	inactive	inactive	inactive	inactive	inactive			inactive	inactive	inactive	inactive			
CC1=C(O)C(=O)CO1	inactive	inactive	inactive	inactive	inactive	inactive	inactive	inactive	inactive	inactive	inactive	inactive	inactive	inactive	inactive	inactive				
CCOC(=O)CC	inactive	inactive	inactive	inactive	inactive	inactive	inactive	inactive	inactive	inactive	inactive	inactive		inactive		inactive				
CCCCCCC(O)CO (stereo not given)	inactive	inactive	inactive	inactive	inactive	inactive	inactive	inactive	inactive	inactive	inactive		inactive	inactive	inactive		inactive			
Cc1ccc(OC(=O)CC(C)C)cc1	inactive	inactive	inactive	inactive	inactive	inactive	inactive	inactive	inactive	inactive	inactive			inactive	inactive	inactive				
CC(=O)OC/C=C(/C)CCC=C(C)C	inactive	inactive	inactive	inactive	inactive	inactive	inactive	inactive	inactive	inactive	inactive			inactive	inactive	inactive	inactive			
CC(C)(C)c1ccc(C(=O)CCCCl)cc1	inactive	inactive	inactive	inactive	inactive	inactive		inactive	inactive	inactive	inactive	inactive	inactive	inactive	inactive		inactive			
BrCCOc1ccccc1	inactive	inactive	inactive	inactive	inactive	inactive	inactive	inactive	inactive	inactive	inactive	inactive	inactive	inactive	inactive	inactive				
Cc1ccc(NC(N)=O)cc1	inactive	inactive	inactive	inactive	inactive	inactive		inactive	inactive	inactive	inactive	inactive	inactive	inactive	inactive		inactive			
CCC(C)SSC(C)CC (stereo not given)	inactive	inactive	inactive	inactive	inactive	inactive	inactive	inactive	inactive	inactive	inactive	inactive	inactive	inactive	inactive	inactive				
CNCCc1ccccn1	inactive	inactive	inactive	inactive	inactive		inactive	inactive	inactive	inactive	inactive			inactive	inactive	inactive	inactive	inactive		
CCC(C)(C)C	inactive	inactive	inactive		inactive	inactive		inactive	inactive	inactive	inactive	inactive	inactive		inactive	inactive	inactive			
CNC(C)=O	inactive	inactive	inactive	inactive	inactive	inactive		inactive	inactive	inactive	inactive	inactive	inactive	inactive	inactive	inactive				
CC(CN1CC(=O)NC(=O)C1)N1CC(=O)NC(=O)C1 (stereo not given)	inactive	inactive		inactive	inactive	inactive	inactive	inactive	inactive	inactive		inactive	inactive	inactive	inactive	inactive			inactive	inactive
C[C@@H](CN1CC(=O)NC(=O)C1)N1CC(=O)NC(=O)C1	inactive	inactive		inactive	inactive	inactive	inactive	inactive	inactive	inactive		inactive	inactive	inactive	inactive		inactive	inactive	inactive	inactive
O=C(O)CCCCCCCCCC(=O)O	inactive	inactive		inactive	inactive	inactive	inactive	inactive	inactive	inactive		inactive	inactive	inactive	inactive	inactive	inactive		inactive	inactive
